Growth data for 36 compounds are collected here from PubChem BioAssay (NCI).

The structures appear in SMILES notation. This is part of a sample that, as a whole, favours compounds with a hit. Of some 83,000 tested, about 20% had one in any assay.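 Single-dose data. Exposure time 48 hours. Values below 10 considered active.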 Activity calls are given as the source filed them.

The first assay relates to ACHN renal. Description: NCI-60 one-dose screen, 48 h (100 = growth as untreated, 0 = no growth, -100 = all killed). The conditions noted are these: 10 µM unless noted.
For the compound `COc1ccc(/C=C/C(=O)c2cc3c(N)c(C(=O)Nc4cccc5ccccc45)sc3nc2C)cc1`, the growth was 71.8% (inactive).
On the same count and under the same terms, the value for `Nc1ncnc2c1c(-c1cccc(Cl)c1)nn2CC(=O)N1CCOCC1` was 95.6% (inactive); that for `CC(=O)O[C@H]1CC2CCC3C(CC[C@@]4(C)C3C[C@H]([N+]3(C)CCCCC3)[C@@H]4OC(C)=O)[C@@]2(C)C[C@@H]1N1CCCCC1` (stereo partly specified) was 104% (inactive).
The same measure, in the same setting: under `c1ccc(Cn2cc3c(c2)-c2oncc2CC3)cc1` stands 56.7% (inactive).

The subject of a further assay is CAKI-1 renal. The assay is described as above. The conditions noted are these: 10 µM unless noted.
For the compound `O=C1C(Cl)=C(NCCCCCCNC2=C(Cl)C(=O)c3ccccc3C2=O)C(=O)c2ccccc21`, the growth was 97.8% (inactive).
On the same count and under the same terms, the value for `CCCC/C=C/[C@@H]1C[C@H]1CCO` was 98.9% (inactive).
On the same count and under the same terms, under `C=C(C)[C@@H]1CC[C@]2(CO)CC[C@]3(C)[C@H](CC[C@@H]4[C@@]5(C)CC[C@H](NCO)C(C)(C)[C@@H]5CC[C@]43C)[C@@H]12` stands -96.9% (active).
On to `Cc1cccc(/C=C/c2c(C(=O)/C=C/c3ccccc3)c(C)nc3ccccc23)c1`, for which the growth is -36.2% (active).
Same read-out and setting: under `Cc1ccc(-c2nc(N3CCCNCC3)c3oc(-c4ccc(C)cc4)nc3n2)cc1` stands 108% (inactive); under `Cc1sc2nc(NCCc3c[nH]c4ccc(Cl)cc34)[nH]c(=O)c2c1C`, 12% (inactive); under `COc1ccc(OC)c(Nc2nnc(-c3ccc(O)c(OC)c3)o2)c1`, 30.4% (inactive).
Same read-out and setting: under `COc1ccccc1NC(=O)N=Nc1c(O)[nH]c2ccccc12` stands 73.3% (inactive).
On the same count and under the same terms, under `Nc1nc2ccccc2c2c1S(=O)(=O)c1ccc(Cl)cc1C2=O` stands 19% (inactive); under `Nc1n[nH]c2cccc(C#Cc3cccc(C(=O)Nc4cc(C(F)(F)F)cc(C(F)(F)F)c4)c3)c12`, 96.2% (inactive); under `CS(=O)(=O)Nc1cc(-c2ccc3ncnc(Nc4ccc5c(cnn5Cc5ccc(F)cc5)c4)c3c2)cnc1Cl`, 25.7% (inactive).
As to `Fc1cc2c(cc1Cl)N(c1ncnc3ccc(-c4ccc5n[nH]nc5c4)cc13)CC2`, the growth is 49.3% (inactive).
Regarding `CCN1C(=S)N(c2ccccc2)C2NC(=S)N(/N=C/C=C/c3ccccc3OC)C21` (stereo unspecified), the growth is 27.7% (inactive).
On the same count and under the same terms, under `O=c1c2cccc3c(N4CCCC4)ccc(c32)c2nc3ccccc3n12` stands 51.3% (inactive).
On to `OB1OCc2cc(/C=C/c3cccc(C(F)(F)F)c3)ccc21`, for which the growth was -46% (active).
Regarding `O=C(/C=C/c1ccccc1)Nc1ncc(Cc2ccccc2Cl)s1`, the growth was 26.2% (inactive).
On the same count and under the same terms, under `CN(C)CCNC(=O)c1ccc(-c2nc3ccc4[nH]ncc4c3c3c2C2CCC3C2)cc1` (stereo unspecified) stands 15.2% (inactive); under `COC12C=C/C(=C(/C(=O)OCc3ccncc3)C(=O)CCCCCCCCC3(OC)C=C/C(=C(/C(=O)OCc4ccncc4)C(=O)CCCCCCCC1)O3)O2`, -48.6% (active).
Still for that read-out and setting: the value for `O=C(/C=C/c1cccc(Cl)c1)c1cccc(OCCCOc2cccc(C(=O)/C=C/c3cccc(Cl)c3)c2)c1` was 70.4% (inactive); that for `CCn1c(SCC(=O)N/N=C(\C)c2ccc(Cl)cc2)nc2c1c(=O)n(C)c(=O)n2C` was 85.3% (inactive); that for `Cc1ccc(C[P+](c2ccccc2)(c2ccccc2)c2ccccc2)cc1` was 44.8% (inactive).
On the same count and under the same terms, the value for `Clc1ccc2c(NC3CCC(N4CCOCC4)CC3)ccnc2c1` (stereo unspecified) was 75.1% (inactive); that for `Cc1ccc(C2=Nc3c(N)ncnc3NC(c3cccc(Nc4ccnc5cc(C(F)(F)F)ccc45)c3)C2)cc1` (stereo unspecified) was 21% (inactive).
On to `COc1ccc(-c2noc(C(=O)O)c2-c2cc(OC)c(OC)c(OC)c2)cc1`, for which the growth is 22.6% (inactive).
As to `CCOC(=O)c1nn(-c2ccc(S(N)(=O)=O)cc2)c2nc(C)cc(=O)n12`, the growth was 90.8% (inactive).
Still for that read-out and setting: under `CCSC(SCC)c1ccc(Cl)cc1` stands 82.9% (inactive); under `CSc1nc2ccccc2cc1/C=C1/C=C(c2ccccc2)NC1=O`, 77.9% (inactive); under `COC1/C=C/OC2(C)Oc3c(C)c(O)c4c(O)c(c(/C=N/Nc5ccc([N+](=O)[O-])cc5[N+](=O)[O-])c(O)c4c3C2=O)NC(=O)C(C)=C/C=C/C(C)C(O)C(C)C(O)C(C)C(OC(C)=O)C1C` (stereo unspecified), 74.2% (inactive).
Still for that read-out and setting: the value for `O=C1C(Cl)=C(Nc2ccc(S(=O)(=O)N3CCOCC3)cc2)C(=O)c2ccccc21` was 78.5% (inactive).
Still for that read-out and setting: under `c1csc(-c2ccc(CNc3c4ccccc4nc4ccccc34)cc2)c1` stands 35.5% (inactive).
With `Nc1ncc(-c2ccc3ncnc(Nc4cccc(Cl)c4)c3c2)cn1`, the growth is 25.6% (inactive).
Regarding `CCOC(=O)C#Cc1c(C(=O)OCC)nnn1Cc1ccc([N+](=O)[O-])cc1`, the growth was -52% (active).
